Peg3 promoter: inhibitors of Peg3 promoter; HeLa PEG-Prom luciferase reporter, luminescence, overnight; inhibition, % at 20 µM; 360,000 tested, 1.7% active;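 active = inhibition of at least 50% at 20 µM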
TRPM1 prom inh: inhibitors of MITF-driven TRPM1 promoter in melanoma cells | SK-MEL-5 TRPM1 promoter luciferase, 24 h | AID 488899 | inhibition, % at 12.5 µM | 330,000 tested, 0.83% active;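 active = mean inhibition across replicates of 60% or more, whatever share of single replicates reaches that level; inconclusive = some that reach 60%, reason not given; inactive = mean inhibition across replicates below 60%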
Shn3 3UTR inh: reduces Shn3 3'UTR luciferase signal in osteoblasts | inhibition, % at 12.5 µM | 360,000 tested, 0.52% active | Clone20 osteoblast Shn3 3'UTR firefly luciferase, 24 h;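 active = mean inhibition of at least 75% with every replicate also reaching 75%; inconclusive = mean inhibition at least 75% but some replicate below; inactive = mean inhibition below 75%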
KKLEB cytotox: CF airway cell cytotoxicity counter-screen | KKLEB CF airway cells viability, ATPlite luminescence, overnight; active compounds read low; cells stimulated with P. aeruginosa culture filtrate | activity change (cytotoxicity), % at 5 µM | 360,000 tested, 0.36% active;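 active = corrected activity change at or below -50% at 5 µM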
CF NFkB block: blocks PAF-induced NF-kB reporter in cystic fibrosis cells; KKLEB NF-kB-GFP reporter, GFP fluorescence overnight; 360,000 tested, 0.86% active; inhibition, % at 5 µM; AID 588850;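 active = at least 50% inhibition at 5 µM, scaled per plate between neutral and stimulator controls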;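 note: PAF is a Pseudomonas aeruginosa culture filtrate used as stimulus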
HIF-2a block: HIF-2a inhibition; 786-0 RCC cells HIF-2a reporter, luciferase luminescence, overnight; inhibition, % at 18.8 µM; 360,000 tested, 0.72% active;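 active = inhibition of the luminescence signal of 40% or more relative to plate controls, in a single-dose primary screen at 18.75 µM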
Hits are given with their value; n = inactive; u = inconclusive; x = no result given. A selection: hits, their analogues and other compounds. The true share with any hit is near 2.7%.

SMILES	Peg3 promoter	TRPM1 prom inh	Shn3 3UTR inh	KKLEB cytotox	CF NFkB block	HIF-2a block
COc1ccccc1N1CCN(CC(=O)Nc2cc(C)nn2-c2nc(C)cc(C)n2)CC1	52	n	n	n	n	n
CCCC(=O)N1CCCC1(C)C(=O)NCc1ccc(SC)cc1 (stereo unspecified)	n	x	n	n	n	n
CC(C)(C)OC(=O)NCCCCCNC(=O)c1[nH]cnc1C(=O)N[C@@H](Cc1ccccc1)C(=O)OCc1ccccc1	59	n	n	n	n	n
CCOC(=O)C1(C)CCN1C(=O)c1cccc(Cl)c1 (stereo unspecified)	n	x	n	n	n	n
CCCn1cnnc1CNC(=O)[C@H]1O[C@@H](n2ccc(=O)[nH]c2=O)[C@H](O)[C@@H]1O	n	x	n	n	n	n
CC(C)CN(C(=O)COC(=O)CCSc1ccc(Cl)cc1)c1c(N)n(Cc2ccccc2)c(=O)[nH]c1=O	n	x	n	n	n	n
Cn1nc(C(C)(C)C)cc1C(=O)N1CCCCC1c1cc(C(=O)Nc2cccc3c2CCCC3)no1 (stereo unspecified)	n	x	81	n	n	n
CCCCCc1c(-c2ccc(OC)cc2)ncn1CCc1ccccc1OC	x	x	x	x	x	n
COC(=O)c1c(N2C(=O)[C@H]3[C@@H](C2=O)[C@]2(C(=O)Nc4c(C)cccc42)N2CCC[C@@H]32)sc(C)c1C	56	n	n	n	n	n
CN(C)C(=O)N1CCc2ccc([N+](=O)[O-])cc21	n	x	n	n	n	n
CC(C)(C)c1ccc(CN2C3=NCCCN3c3ccccc32)cc1	n	n	88	n	n	n
CC(=O)Nc1ccc(CN2C(=O)C(C)(C)ON=C2c2ccc(C(F)(F)F)cc2)cc1	n	x	n	n	n	n
Cc1ccc(F)c(S(=O)(=O)NC(=O)C2(C)CCN2C(=O)c2ccc(C(F)(F)F)nc2C)c1 (stereo unspecified)	n	x	n	n	n	n
CN(c1ccccc1)S(=O)(=O)c1ccc(Cl)nc1	n	n	n	n	n	n
COc1cc2c3c(cccc3c1)C(=O)N(CCN1CCCC1)C2=O	102	x	n	n	n	n
CCOc1ccc(C(O)(CCC(C)C)C(CN2CCOCC2)c2ccccc2)cc1 (stereo unspecified)	n	n	n	n	n	n
CCC(C)[C@H]1CNC(=S)N1CCc1cc(C(F)(F)F)cc(C(F)(F)F)c1 (stereo partly specified)	n	n	97	n	n	n
Cn1c(=O)c2c(SCC(N)=O)nc(CC(C)(C)C)nc2n(C)c1=O	n	n	n	n	n	n
COc1ccc(CCNC2=C(Cl)C(=O)N(CCc3ccc(OC)c(OC)c3)C2=O)cc1OC	79.9	n	n	n	n	n
CCN(CC)CCCNC(=O)CSc1c2c(nc3cc(Cl)ccc13)CCCC2	96	n	n	n	n	n
O=C(Nc1ccc2oc(-c3ccncc3)nc2c1)c1cccs1	n	n	n	n	n	n
Cc1ccc(Cl)cc1-c1cc(C(=O)NCC2CCCCC2)[nH]n1	n	x	n	n	n	n
Cc1ccc(NC(=O)c2cc3ccccc3o2)cc1S(=O)(=O)N(C)C	n	n	n	n	n	n
COc1ccc(-c2n(CC(=O)OC3CC(C)CCC3C(C)C)c3ccccc3[n+]2C)cc1 (stereo unspecified)	77	91	92	-54	60	n
Cc1cc(C)c(NC(=O)CN(C)CC(=O)Nc2cccc(S(=O)(=O)N(C)c3ccccc3)c2)c(C)c1	58	n	n	n	n	n
SMILES	Peg3 promoter	TRPM1 prom inh	Shn3 3UTR inh	KKLEB cytotox	CF NFkB block	HIF-2a block
CCN1C/C(=C/c2cccc([N+](=O)[O-])c2)C(=O)/C(=C/c2cccc([N+](=O)[O-])c2)C1	104	92	99	n	102	97
O=C1N/C(=C/c2ccc(N3CCOCC3)o2)C(=O)N1c1cccc(Cl)c1	n	n	96	n	67	n
CC1(C(=O)NS(=O)(=O)c2ccccc2OC(F)(F)F)CCN1C(=O)Cc1ccccc1 (stereo unspecified)	n	x	n	n	n	n
CCN(CC)CCNC(=O)c1c(C)n(-c2ccccc2)c2cc(Br)c(OC)cc12	65.5	74.3	n	n	n	n
CC1(c2nc3ccccc3[nH]2)CCCC2=Nc3ccccc3CN21 (stereo unspecified)	x	x	x	x	x	n
COC(=O)C1(C(=O)OC)C/C=C\CN(S(=O)(=O)c2ccccc2[N+](=O)[O-])CC1	x	x	x	x	x	n
Cc1cc(C)nc(Nc2nc(C(N)Cc3ccc(C(F)(F)F)cc3)cs2)n1 (stereo unspecified)	102	x	n	n	n	n
COc1ccc(OC)c(NC(=O)Nc2nnc([C@H]3C[C@H](O)[C@@H](CO)O3)s2)c1	n	x	n	n	n	n
Cc1c(C(=O)NCC2COc3ccccc3O2)oc2ccc(S(=O)(=O)N3CCOCC3)cc12 (stereo unspecified)	73	n	n	n	n	n
COc1ccc(NC(=O)Cc2ccccc2)cn1	n	n	n	n	n	n
O=C1/C(=C\c2cccc([N+](=O)[O-])c2O)SC(=S)N1Cc1ccccc1	56	n	n	n	n	n
CC(C)(C)OC(=O)NCc1ccc(CNC(=O)c2[nH]cnc2C(=O)NC2CCN(C(=O)OC(C)(C)C)CC2)cc1	61	n	n	n	n	n
CCCc1nc(SCC(=O)Nc2ccccc2)c2c(=O)n(C)c(=O)n(C)c2n1	n	n	n	n	n	n
O=C(Cc1ccc2c(c1)OCO2)NN=Cc1ccc([N+](=O)[O-])o1	n	73	n	n	n	n
COc1ccccc1/C=C1/C(=O)N(c2ccccc2)N=C1C	n	n	n	n	n	45
O=C1/C(=C/c2ccccc2O)SC(=S)N1Cc1cccnc1	108	n	n	n	51	n
CC1(C)O[C@@H]2C[C@H]3[C@@H]4CCC5=CC(=O)CC[C@]5(C)[C@@]4(F)[C@@H](O)C[C@]3(C)[C@]2(C(=O)CCl)O1	n	n	n	n	77	n
CN(C)c1ncnc2c1ncn2[C@H]1CN(Cc2ccc(Cl)cc2)C[C@@H](CO)O1	n	x	n	n	n	n
CC(=O)OCC(=O)[C@@]1(O)[C@H](C)C[C@H]2[C@@H]3CCC4=CC(=O)C=C[C@]4(C)[C@@]3(F)[C@@H](O)C[C@@]21C	n	n	n	n	69	n
CC1(C)C[C@H](O)[C@]2(CO)CC[C@]3(C)C(=CCC4[C@@]5(C)CC[C@H](O)C(C)(C)C5CC[C@]43C)[C@@H]2C1 (stereo partly specified)	n	x	n	n	n	n
CCn1c(=N)n(CC(=O)c2ccc(Cl)c(Cl)c2)c2ccccc21	98.8	n	n	n	n	n
COc1ccc(Cn2c(-c3ccc(C)cc3)c[n+]3ccccc23)cc1	n	78	n	n	n	n
NC(Cc1ccccc1)c1csc(Nc2nncc3ccccc23)n1 (stereo unspecified)	96	x	n	n	n	n
CC1CCN(c2nc3ccc(C(=O)NCCCN4CCCCC4)cc3s2)CC1	n	n	n	n	n	n
